Data as given in PubChem BioAssay (Tox21).
Values joined by “and” are separate entries in the source; they are usually repeats but may differ in a detail not shown here. Equal values may be shown once. Some structures have more than one record in an assay (separate samples or runs), and their calls can disagree. Active and inactive are the calls of the source. Where a call stands in place of a potency, no number is given. Unless noted, calls come from the whole dose curve; as a rule, active = well fitted curve in the direction sought with a large enough effect in the repeat runs; inconclusive = weak or mixed curves; inactive = no such curve, though single readings can be large; an effect the other way counts as inactive or inconclusive.

Key:
[1] = qHTS assay to identify small molecule antagonists of the thyroid receptor (TR) signaling pathway - cell viability counter screen (AID 743064); note: nearly all actives have a fitted effect of over 50% in size; note: potency is the fitted concentration of half-maximal effect
Outline: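 Plate GH3.TRE-Luc cells; incubate 4 h at 37 °C; add compound, then T3 to 1 nM final; incubate 23.5 h; add CellTiter-Fluor; incubate 30 min at 37 °C, 5% CO2; read fluorescence.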

[2] = qHTS assay to identify small molecule antagonists of the thyroid receptor (TR) signaling pathway (AID 743065); note: nearly all actives have a fitted effect of over 55% in size; note: potency is the fitted concentration of half-maximal effect
Outline: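 Antagonism measured as loss of luciferase signal in GH3 cells stably carrying a TRE-luciferase reporter, co-treated with compound and T3 (1 nM final) for 23.5 h at 37 C. Viability was read in the same well by CellTiter-Fluor.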

[3] = tested on: thyroid hormone receptor (rat, GH3 cells); test: qHTS assay to identify small molecule agonists of the thyroid receptor (TR) signaling pathway (AID 743066; calls by dose curve; note: potency is the fitted concentration of half-maximal effect)
[4] = qHTS assay to identify small molecule antagonists of the estrogen receptor alpha (ER-alpha) signaling pathway - cell viability counter screen (AID 743074; calls by dose curve; note: nearly all actives have a fitted effect of over 45% in size; note: potency is the fitted concentration of half-maximal effect)
[5] = qHTS assay to identify small molecule antagonists of the estrogen receptor alpha (ER-alpha) signaling pathway using the BG1 cell line - cell viability counter screen (AID 743081);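 note: compound given together with 17beta-estradiol as the ER stimulus; nearly all actives have a fitted effect of over 45% in size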; note: potency is the fitted concentration of half-maximal effect
Aromatase (Homo sapiens) = Aromatase (Homo sapiens) (UniProt P11511); test: qHTS assay to identify aromatase inhibitors (AID 743083); note: nearly all actives have a fitted effect of over 55% in size; note: potency is the fitted concentration of half-maximal effect
[6] = qHTS assay to identify aromatase inhibitors - cell viability counter screen (AID 743084);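 note: cells stimulated with testosterone during compound exposure; nearly all actives have a fitted effect of over 55% in size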; note: potency is the fitted concentration of half-maximal effect
[7] = biological target: Aryl hydrocarbon receptor (Homo sapiens) (UniProt P35869); test: qHTS assay to identify small molecule that activate the aryl hydrocarbon receptor (AhR) signaling pathway (AID 743085); note: nearly all actives have a fitted effect of over 15% in size; note: potency is the fitted concentration of half-maximal effect;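 for activation: HG2L7.5c1 human HepG2 liver cells with stably integrated DRE-driven firefly reporter; series mostly up to about 70 µM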
Outline: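 Steps: seed HepG2-AhR-luc cells; allow 5 h at 37C; pin-transfer test compound or vehicle; incubate 24 h at 37C; add viability dye (30 min, 37C) and read fluorescence; add luciferase substrate (30 min, RT) and read luminescence.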

[8] = qHTS assay to identify small molecule that activate the aryl hydrocarbon receptor (AhR) signaling pathway - cell viability counter screen (AID 743086);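 note: HepG2 liver cells carrying the AhR DRE luciferase reporter; series mostly up to about 70 µM; nearly all actives have a fitted effect of over 45% in size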
Outline: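 Cytotoxicity counter screen: CellTiter-Fluor signal (30 min, 37 C) in 4000 HepG2 cells/well carrying the DRE-luciferase reporter, following 24 h compound exposure at 37 C.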

[9] = qHTS assay to identify small molecule antagonists of the peroxisome proliferator-activated receptor gamma (PPARg) signaling pathway - cell viability counter screen (AID 743194); note: nearly all actives have a fitted effect of over 55% in size; note: potency is the fitted concentration of half-maximal effect
Outline: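 Viability was measured as CellTiter-Glo luminescence in GeneBLAzer PPARg UAS-bla HEK293H cells. These cells had been exposed 17 h at 37 C to compounds together with rosiglitazone at 50 nM final, with the beta-lactamase readout taken in the same wells.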

[10] = qHTS assay for small molecule agonists of the antioxidant response element (ARE) signaling pathway - cell viability counter screen (AID 743203; calls by dose curve; note: nearly all actives have a fitted effect of over 55% in size; note: potency is the fitted concentration of half-maximal effect)
Outline: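 Luminescence read-out (CellTiter-Glo, 30 min at room temperature) measured cell viability in the same wells as the ARE beta-lactamase reporter. HepG2 ARE-bla cells were treated with compounds for 16 hrs at 37C/5% CO2.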

[11] = qHTS assay for small molecule activators of the heat shock response signaling pathway - cell viability counter screen (AID 743209); note: nearly all actives have a fitted effect of over 50% in size; note: potency is the fitted concentration of half-maximal effect
Outline: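 HSE-bla HeLa; 1500 cells/well; overnight 37 C, 5% CO2; compound 5 h 37 C; LiveBLAzer B/G substrate 2.5 h RT; CellTiter-Glo 30 min RT; luminescence.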

[12] = biological target: Estrogen receptor (Homo sapiens) (UniProt P03372); test: qHTS assay to identify small molecule agonists of the estrogen receptor alpha (ER-alpha) signaling pathway (AID 743075; calls by dose curve; note: potency is the fitted concentration of half-maximal effect)
[13] = biological target: Estrogen receptor (Homo sapiens) (UniProt P03372); test: qHTS assay to identify small molecule agonists of the estrogen receptor alpha (ER-alpha) signaling pathway using the BG1 cell line (AID 743079); note: nearly all actives have a fitted effect of over 20% in size; note: potency is the fitted concentration of half-maximal effect
[14] = qHTS assay to identify small molecule antagonists of the estrogen receptor alpha (ER-alpha) signaling pathway using the BG1 cell line (AID 743080; calls by dose curve;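 note: BG1 cells stimulated with 17beta-estradiol alongside compound; nearly all actives have a fitted effect of over 25% in size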; note: potency is the fitted concentration of half-maximal effect)
Outline: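 Endogenous full-length ER-alpha in BG1-Luc-4E2 cells drives a stably integrated 4×ERE luciferase gene; compounds were tested against 17beta-estradiol over 21.5 h, with luminescence and multiplexed viability fluorescence recorded.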

[15] = biological target: Peroxisome proliferator-activated receptor gamma (Homo sapiens) (UniProt P37231); test: qHTS assay to identify small molecule agonists of the peroxisome proliferator-activated receptor gamma (PPARg) signaling pathway (AID 743094; active = well fitted activation curve with a large enough effect in the signal ratio in the repeat runs, not every such curve was filed as active; inconclusive = weak or mixed curves, or effect the other way; inactive = no such curve, though single readings can be large or run the other way; the % refers to the signal ratio)
Outline: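 HEK293H PPARg-bla cells, 5 h settle at 37C/5% CO2; compound (DMSO) 17 h, 37C; B/G FRET substrate 1 h RT; fluorescence intensity read-out. qHTS format.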

[16] = qHTS assay for small molecule agonists of the antioxidant response element (ARE) signaling pathway (AID 743202; active = well fitted activation curve with a large enough effect in the signal ratio in the repeat runs, not every such curve was filed as active; inconclusive = weak or mixed curves, or effect the other way; inactive = no such curve, though single readings can be large or run the other way; the % refers to the signal ratio; note: potency is the fitted concentration of half-maximal effect)
Outline: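 Beta-lactamase reporter activity, read as fluorescence intensity, reflects ARE/Nrf2 pathway induction in HepG2 cells after 16 h compound exposure at 37 C; substrate loading was 2 h at room temperature.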

[17] = qHTS assay for small molecule activators of the heat shock response signaling pathway (AID 743210; active = well fitted activation curve with a large enough effect in the signal ratio in the repeat runs, with a control signal flat, not every such curve was filed as active; inconclusive = weak or mixed curves; the % refers to the signal ratio; note: potency is the fitted concentration of half-maximal effect;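 for activation: HeLa cells with beta-lactamase reporter driven by heat shock elements; series mostly up to about 63 µM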)
Outline: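 Fluorescence from a cleaved B/G FRET substrate (2.5 h, room temp) reports HSE-driven beta-lactamase in HeLa cells treated 5 h at 37 C with DMSO-dissolved compounds.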

[18] = biological target: Estrogen receptor (Homo sapiens) (UniProt P03372); test: qHTS assay to identify small molecule antagonists of the estrogen receptor alpha (ER-alpha) signaling pathway (AID 743069; active = well fitted curve in the direction sought with a large enough effect in the signal ratio in the repeat runs, not every such curve was filed as active; inconclusive = weak or mixed curves, or effect the other way; inactive = no such curve, though single readings can be large or run the other way; the % refers to the signal ratio)
Outline: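 Fluorescence intensity from a beta-lactamase FRET substrate served as the read-out. Cells: HEK293 with stably integrated ER-alpha-UAS-bla reporter. Agonist 17beta-estradiol was co-added with compounds; incubation 18 hr at 37C, substrate 2 hr at room temperature.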

[19] = biological target: Peroxisome proliferator-activated receptor gamma (Homo sapiens) (UniProt P37231); test: qHTS assay to identify small molecule antagonists of the peroxisome proliferator-activated receptor gamma (PPARg) signaling pathway (AID 743191; calls by dose curve; note: series mostly up to about 63 µM; nearly all actives have a fitted effect of over 30% in size)
Outline: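 Beta-lactamase reporter under UAS control in HEK293H PPARg-bla cells; compound treatment 17 h at 37C. Read-out: fluorescence intensity after 1 h room-temperature incubation with LiveBLAzer B/G FRET substrate.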

Sequence of Estrogen receptor (Homo sapiens) (P03372 whole entry, looked up): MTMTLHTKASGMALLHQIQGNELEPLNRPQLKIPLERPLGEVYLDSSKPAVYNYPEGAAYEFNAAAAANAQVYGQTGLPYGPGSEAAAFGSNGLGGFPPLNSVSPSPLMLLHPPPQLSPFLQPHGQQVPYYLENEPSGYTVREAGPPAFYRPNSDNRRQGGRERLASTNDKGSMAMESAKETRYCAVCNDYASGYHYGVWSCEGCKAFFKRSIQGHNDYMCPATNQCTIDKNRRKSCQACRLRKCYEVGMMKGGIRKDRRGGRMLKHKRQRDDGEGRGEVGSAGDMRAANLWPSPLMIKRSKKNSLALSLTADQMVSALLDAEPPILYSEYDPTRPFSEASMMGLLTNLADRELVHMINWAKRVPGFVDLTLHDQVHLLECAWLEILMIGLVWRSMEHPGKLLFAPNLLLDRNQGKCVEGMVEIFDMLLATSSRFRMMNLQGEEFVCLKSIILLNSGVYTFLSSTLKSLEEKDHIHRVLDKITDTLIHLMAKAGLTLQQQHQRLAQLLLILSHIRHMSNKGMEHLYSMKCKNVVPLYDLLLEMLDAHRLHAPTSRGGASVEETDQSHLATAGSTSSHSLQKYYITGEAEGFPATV
Sequence of Aryl hydrocarbon receptor (Homo sapiens) (P35869 whole entry, looked up): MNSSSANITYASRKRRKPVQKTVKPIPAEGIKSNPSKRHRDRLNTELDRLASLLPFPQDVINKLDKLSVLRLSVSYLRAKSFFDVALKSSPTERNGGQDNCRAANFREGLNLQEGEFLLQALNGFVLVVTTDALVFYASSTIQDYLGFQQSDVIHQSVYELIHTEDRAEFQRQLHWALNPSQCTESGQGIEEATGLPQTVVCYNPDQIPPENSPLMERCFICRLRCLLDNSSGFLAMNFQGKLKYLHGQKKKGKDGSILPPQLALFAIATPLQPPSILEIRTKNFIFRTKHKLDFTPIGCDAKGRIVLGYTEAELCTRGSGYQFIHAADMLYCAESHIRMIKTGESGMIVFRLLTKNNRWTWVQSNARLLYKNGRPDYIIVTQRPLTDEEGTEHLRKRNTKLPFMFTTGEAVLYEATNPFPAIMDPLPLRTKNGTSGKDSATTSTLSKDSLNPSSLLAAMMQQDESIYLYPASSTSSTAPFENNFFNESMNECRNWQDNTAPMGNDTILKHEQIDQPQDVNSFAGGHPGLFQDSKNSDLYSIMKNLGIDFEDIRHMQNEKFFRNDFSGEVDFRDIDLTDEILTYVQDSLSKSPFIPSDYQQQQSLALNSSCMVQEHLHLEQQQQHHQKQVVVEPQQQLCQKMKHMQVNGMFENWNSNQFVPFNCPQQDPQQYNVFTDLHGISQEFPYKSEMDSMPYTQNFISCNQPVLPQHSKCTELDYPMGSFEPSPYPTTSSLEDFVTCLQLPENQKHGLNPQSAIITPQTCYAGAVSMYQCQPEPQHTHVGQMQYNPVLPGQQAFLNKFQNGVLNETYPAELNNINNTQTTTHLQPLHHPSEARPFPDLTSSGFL
Sequence of Peroxisome proliferator-activated receptor gamma (Homo sapiens) (P37231 whole entry, looked up): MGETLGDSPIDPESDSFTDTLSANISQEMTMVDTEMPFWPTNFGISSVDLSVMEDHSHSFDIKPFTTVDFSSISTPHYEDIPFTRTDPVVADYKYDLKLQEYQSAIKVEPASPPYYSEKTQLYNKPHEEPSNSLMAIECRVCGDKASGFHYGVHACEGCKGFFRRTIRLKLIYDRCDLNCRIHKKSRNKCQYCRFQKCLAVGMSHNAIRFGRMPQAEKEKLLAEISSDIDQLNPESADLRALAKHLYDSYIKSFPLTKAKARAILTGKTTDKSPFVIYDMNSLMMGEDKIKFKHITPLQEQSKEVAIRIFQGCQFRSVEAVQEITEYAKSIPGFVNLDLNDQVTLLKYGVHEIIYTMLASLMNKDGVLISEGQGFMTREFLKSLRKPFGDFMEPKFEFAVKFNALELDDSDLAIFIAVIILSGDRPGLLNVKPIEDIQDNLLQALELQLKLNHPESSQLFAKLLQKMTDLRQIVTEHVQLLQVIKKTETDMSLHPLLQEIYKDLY
Sequence of Aromatase (Homo sapiens) (P11511 whole entry, looked up): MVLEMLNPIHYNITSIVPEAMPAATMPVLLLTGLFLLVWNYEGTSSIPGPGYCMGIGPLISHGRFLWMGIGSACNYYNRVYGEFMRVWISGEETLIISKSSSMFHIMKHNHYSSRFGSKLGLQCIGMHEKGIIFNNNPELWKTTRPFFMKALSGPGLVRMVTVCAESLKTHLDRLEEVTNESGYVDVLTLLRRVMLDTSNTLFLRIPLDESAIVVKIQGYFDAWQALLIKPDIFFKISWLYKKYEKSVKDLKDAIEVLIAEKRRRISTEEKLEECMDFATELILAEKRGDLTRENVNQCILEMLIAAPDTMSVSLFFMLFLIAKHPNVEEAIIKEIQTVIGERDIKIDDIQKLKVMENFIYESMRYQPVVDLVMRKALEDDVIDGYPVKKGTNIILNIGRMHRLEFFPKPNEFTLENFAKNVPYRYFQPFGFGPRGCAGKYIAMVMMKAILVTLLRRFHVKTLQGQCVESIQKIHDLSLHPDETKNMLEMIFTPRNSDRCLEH

SMILES	Potency [1]	Potency [2]	Potency [3]	Potency [4]	Potency [5]	Potency (Aromatase (Homo sapiens))	Potency [6]	Potency [7]	Potency [8]	Potency [9]	Potency [10]	Potency [11]	Potency [12]	Potency [13]	Potency [14]	Potency [15]	Potency [16]	Potency [17]	Potency [18]	Potency [19]
Oc1c(Cl)cc(Cl)c(Cl)c1Cc1c(O)c(Cl)cc(Cl)c1Cl	26.6 µM (active) and 9.66 µM (active) and 24.3 µM (active)	10.6 µM (active) and 2.43 µM (active) and 1.93 µM (active)	inactive	24.5 µM (active) and 4.9 µM (active)	inactive	10.6 µM (active) and 5.43 µM (active) and 6.11 µM (active)	6.09 µM (active)	inactive	inactive	173 nM (active) and 977 nM (active) and 1.68 µM (active)	24.3 µM (active) and 8.63 µM (active) and 8.41 µM (active)	21.8 µM (active) and 21.9 µM (active) and inactive	–	–	–	–	–	–	–	–
CC(C)(C)c1cc(C(C)(C)C)c(O)c(C(C)(C)C)c1	27.3 µM (active)	27.3 µM (active)	9.69 µM (active)	inactive	inactive	–	inactive	inactive	inactive	inactive	inactive	54.9 µM (active) and 49 µM (active)	inactive	inactive	inactive	–	–	–	–	–
Cc1cc(Cc2cc(C)cc(C(C)(C)C)c2O)c(O)c(C(C)(C)C)c1	15.4 µM (active) and 12.2 µM (active)	6.89 µM (active) and 8.63 µM (active)	inactive	22 µM (active) and 24.5 µM (active)	68.9 µM (active)	30.8 µM (active) and 48.6 µM (active)	54.8 µM (active) and 61.1 µM (active)	inactive	inactive	–	17.3 µM (active) and 27.3 µM (active)	11 µM (active) and 13.8 µM (active)	–	–	–	–	–	–	–	–
CCCC(=O)c1ccccc1	inactive	inactive	inactive	inactive	inactive	inactive	inactive	inactive	–	–	inactive	inactive	–	–	–	inactive	inactive	inactive	–	–
COc1ccc(CCN(C)CCCC(C#N)(c2ccc(OC)c(OC)c2)C(C)C)cc1OC (configuration not stated)	23.7 µM (active) and 21.6 µM (active)	26.6 µM (active) and 30.6 µM (active)	inactive	inactive	inactive and 30.6 µM (active)	–	27.3 µM (active)	–	–	inactive	–	inactive	–	–	–	–	–	–	–	–
Cc1occc(=O)c1OC(=O)C(C)C	inactive	inactive	inactive	inactive	inactive	inactive	inactive	inactive	inactive	inactive	inactive	inactive	–	–	–	–	–	inactive	–	–
Cc1cccc([N+](=O)[O-])c1C(=O)O	inactive	–	inactive	inactive	inactive	inactive	inactive	inactive	inactive	inactive	inactive	inactive	inactive	inactive	inactive	inactive	–	inactive	inactive	inactive
Cc1cc(C(C)(C)C)c(O)c(C(C)(C)C)c1	inactive	inactive	inactive	inactive	inactive	inactive	inactive	inactive	inactive	–	inactive	inactive	–	–	–	–	inactive	inactive	–	inactive
CC(C)(C)c1ccc(O)c(C(C)(C)C)c1	27.2 µM (active) and 30.6 µM (active)	30.5 µM (active) and 24.3 µM (active)	–	34.5 µM (active) and inactive	inactive	54.3 µM (active) and 54.5 µM (active)	48.4 µM (active) and 48.6 µM (active)	inactive	inactive	48.8 µM (active) and 38.9 µM (active)	61.1 µM (active)	48.8 µM (active) and 43.6 µM (active)	–	–	48.6 µM (active)	–	–	–	inactive	–
Cc1cccc(O)c1C	inactive	–	inactive	inactive	inactive	inactive	inactive	inactive	inactive	inactive	inactive	inactive	inactive	inactive	inactive	inactive	–	inactive	inactive	inactive
NNCCc1ccccc1	inactive and 27.4 µM (active)	30.7 µM (active)	inactive	inactive	inactive	inactive	inactive	10.1 µM (active) and 30.7 µM (active)	inactive	–	inactive	inactive	–	–	–	–	inactive	inactive	–	inactive
OCC(CO)N[C@H]1C[C@](O)(CO)[C@@H](O)[C@H](O)[C@H]1O	inactive	–	inactive	inactive	inactive	inactive	inactive	inactive	inactive	inactive	inactive	inactive	inactive	inactive	inactive	inactive	–	inactive	inactive	inactive
Nc1nc(=S)c2[nH]cnc2[nH]1	inactive	inactive	inactive	–	inactive	inactive	inactive	inactive and 61.1 µM (active)	inactive	2.98 µM (active)	3.86 µM (active)	inactive	19 µM [activator] (active) and inactive	21.1 µM (active) and inactive	inactive and 750 nM (active)	–	4.73 µM (active)	inactive	–	inactive
CC[C@H]1CN2CCc3cc(OC)c(OC)cc3[C@@H]2C[C@@H]1C[C@H]1NCCc2cc(OC)c(OC)cc21	84.1 nM (active) and 97.2 nM (active)	37.6 nM (active) and 38.7 nM (active)	inactive	inactive	9.72 µM (active)	237 nM (active) and 244 nM (active)	9.72 µM (active)	inactive	–	–	24.4 µM (active)	2.46 µM (active) and 10.6 µM (active)	–	–	–	–	–	inactive	–	–
CCn1c2ccccc2c2cc(N)ccc21	inactive	–	inactive	inactive	inactive	inactive	inactive	9.59 µM (active) and 9.69 µM (active) and 3.06 µM (active)	inactive	inactive	inactive	inactive	48.5 µM [inconclusive] (active) and inactive	inactive	inactive	inactive	inactive	–	inactive	inactive
COc1ccc(COC(C)=O)cc1	inactive	inactive	inactive	inactive	inactive	inactive	inactive	inactive	inactive	inactive	inactive	inactive	–	–	–	–	inactive	inactive and 54.9 µM (active)	–	–
CCC(=O)/C=C/C1C(C)=CCCC1(C)C (configuration not stated)	inactive	inactive	inactive	inactive	inactive	inactive	inactive	inactive	inactive	inactive	inactive	inactive	–	–	–	inactive	–	inactive	–	inactive
CC1=C(C=O)C(C)(C)CC=C1	inactive	inactive	inactive	inactive	inactive	inactive	inactive	inactive	inactive	–	inactive	inactive	–	–	–	inactive	–	inactive	–	inactive
CC(N)=O	inactive	inactive	inactive	inactive	inactive	inactive	inactive	inactive	inactive	–	inactive	inactive	–	–	–	inactive	inactive	inactive	–	–
C=CC(=O)OCCCCCCOC(=O)C=C	55.1 µM (active) and 54.5 µM (active)	27.6 µM (active) and 43.3 µM (active)	inactive	inactive	inactive	–	–	inactive	inactive	–	inactive	17.4 µM (active)	–	inactive	–	–	–	–	–	–
CCCCCC(=O)O[C@]1(C(C)=O)CC[C@H]2[C@@H]3CCC4=CC(=O)CC[C@]4(C)[C@H]3CC[C@@]21C	18.8 µM (active)	10.6 µM (active) and 19.2 µM (active)	inactive	–	inactive	inactive and 54.1 µM (active)	inactive	inactive	inactive	–	54.1 µM (active)	inactive	inactive	–	–	–	–	–	–	–
CCN(CC)CCOc1ccc(/C(=C(\Cl)c2ccccc2)c2ccccc2)cc1	7.5 µM (active) and 7.86 µM (active)	6.68 µM (active) and 7.86 µM (active)	inactive	39.7 µM (active)	inactive	3.35 µM (active) and 1.4 µM (active)	inactive and 27.9 µM (active)	inactive	–	–	15.7 µM (active) and 29.8 µM (active)	39.7 µM (active) and 29.8 µM (active)	–	–	–	–	–	–	–	–
O=Nc1ccc(Nc2ccccc2)cc1	5.48 µM (active) and 6.86 µM (active)	4.35 µM (active) and 5.45 µM (active)	inactive	–	inactive	–	27.4 µM (active)	–	inactive	19.6 µM (active) and 43.6 µM (active)	inactive	34.7 µM (active)	12.4 µM [inconclusive] (active) and 55 µM [activator] (active)	68.6 µM (active)	–	–	3.06 µM (active)	–	–	–
